From PubChem BioAssay (NCI) come the findings set out here.

Assay in all cases: NCI-60 one-dose screen, 48 h (100 = growth as untreated, 0 = no growth, -100 = all killed)
One test concerns SK-MEL-2 melanoma. The conditions noted are these: 10 µM unless noted.
The next test concerns SN12C renal. The conditions noted are these: 10 µM unless noted.
The subject of the next test is TK-10 renal. The conditions noted are these: 10 µM unless noted.
The next test has as its system ACHN renal. The following applies: 10 µM unless noted.
In the next test the test system is CAKI-1 renal. The following applies: 10 µM unless noted.
The next test has as its system A498 renal. The following applies: 10 µM unless noted.
Another test deals with CCRF-CEM leukemia. The conditions noted are these: 10 µM.
In a further test the test system is MOLT-4 leukemia. The following applies: 10 µM unless noted.
A further test has as its system UO-31 renal. The conditions noted are these: 10 µM unless noted.

Several values for one entry are separate records, joined by “and”; a condition that tells them apart may be missing. Identical values can stand only once. Compounds without any hit were thinned out: in the full panel of roughly 83,000, 20% have a hit.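 Note: values are percent growth. 100 is the growth of untreated cells, values between 100 and 0 indicate rising inhibition; between -100 and 0 indicates cell death.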 Activity calls are given as the source filed them. Rule for the calls: active = growth percent below 10; inactive = the rest.

As for `CCN(CCNS(C)(=O)=O)c1ccc(N)c(C)c1`, the growth was 21.6% (inactive) in the test on SK-MEL-2 melanoma; 88.1% (inactive) and 93.5% (inactive) in the test with SN12C renal; 55.8% (inactive) and 17.7% (inactive) with TK-10 renal; 27.9% (inactive) and 76.2% (inactive) in the test with ACHN renal; 39.4% (inactive) and 73.2% (inactive) with CAKI-1 renal; 104% (inactive) and 94.2% (inactive) with A498 renal. Also, the growth is 35.7% (inactive) in the test on CCRF-CEM leukemia; 66.3% (inactive) and 96.3% (inactive) in the test on MOLT-4 leukemia.

For the compound `CCOC(=O)c1c(C)cc(=O)oc1C`, the growth in the test on SK-MEL-2 melanoma is 125% (inactive); with SN12C renal it was 98.6% (inactive); in the test on TK-10 renal, 121% (inactive); with ACHN renal it was 104% (inactive); in the test on CCRF-CEM leukemia, 100% (inactive).

For the compound `CN(C)CC1CCCCCC(CN(C)C)C1=O` (stereo not given), the growth was 106% (inactive) in the test on SK-MEL-2 melanoma; 94.9% (inactive) in the test on SN12C renal; -22.3% (active) with TK-10 renal; -49.8% (active) with ACHN renal; -48.5% (active) in the test with CAKI-1 renal; 117% (inactive) with A498 renal. Further, the results for the growth in the test on CCRF-CEM leukemia and in the test on MOLT-4 leukemia were -23.7% (active) and 20.7% (inactive), respectively.

On to `c1ccc2c(c1)OC1OC2Oc2ccccc21`, for which the growth in the test on SK-MEL-2 melanoma was 87.7% (inactive); in the test on SN12C renal, 98.9% (inactive); in the test on TK-10 renal, 97.6% (inactive); in the test on ACHN renal, 101% (inactive); in the test with CAKI-1 renal it was 113% (inactive); with A498 renal, 117% (inactive). The growth with CCRF-CEM leukemia is 97.6% (inactive); in the test with MOLT-4 leukemia, 95.4% (inactive).

As for `CCCCOc1ccc(Nc2cc(Cl)ccc2C(=O)O)cn1`, the growth with SK-MEL-2 melanoma is 79.3% (inactive) and 112% (inactive); with SN12C renal, 94.2% (inactive) and 104% (inactive); with TK-10 renal it was 112% (inactive) and 121% (inactive); in the test with ACHN renal, 106% (inactive) and 89.9% (inactive); with CAKI-1 renal, 97.7% (inactive) and 94.4% (inactive); with A498 renal it was 102% (inactive). Moreover, in the test with CCRF-CEM leukemia, the growth was 82.3% (inactive) and 95% (inactive).

Regarding `Cc1cc(-c2cc(C)c(O)c(C)c2)cc(C)c1O`, the growth in the test on SK-MEL-2 melanoma is 73.5% (inactive); with SN12C renal it was 90.5% (inactive); in the test with TK-10 renal, 90.5% (inactive); in the test with ACHN renal, 92.1% (inactive); with CAKI-1 renal, 59.4% (inactive); with CCRF-CEM leukemia, 82.6% (inactive).

In the case of `CC1=C/C(O)CC(=O)Cc2nc(co2)C(=O)N2CCC=C2C(=O)OC(C(C)C)C(C)/C=C\C(=O)NC/C=C\1` (stereo not given), the growth in the test with SK-MEL-2 melanoma was 21.8% (inactive); in the test on SN12C renal, 87.9% (inactive); in the test with TK-10 renal it was 127% (inactive); in the test with ACHN renal, 86.2% (inactive); in the test with CAKI-1 renal it was 81% (inactive); with A498 renal, 90.9% (inactive). For the same compound, the growth with CCRF-CEM leukemia is 37% (inactive).

`NC(=O)NCCCC(N)C(=O)O` (stereo not given): the growth with SK-MEL-2 melanoma is 95.4% (inactive); in the test with SN12C renal it was 104% (inactive); in the test with TK-10 renal it was 99.3% (inactive); with ACHN renal, 98.7% (inactive); in the test with CAKI-1 renal it was 84.6% (inactive); with A498 renal, 113% (inactive).

As for `O=CN1CCCCC1`, the growth is 125% (inactive) with SK-MEL-2 melanoma; 104% (inactive) in the test on SN12C renal; 125% (inactive) in the test on TK-10 renal; 109% (inactive) with ACHN renal; 96.9% (inactive) with CAKI-1 renal; 84.1% (inactive) in the test on A498 renal. For the same compound, the growth in the test with CCRF-CEM leukemia is 115% (inactive).

Consider `Cc1ccc(=O)[nH]n1`, for which the growth is 116% (inactive) and 99.5% (inactive) with SK-MEL-2 melanoma; 107% (inactive) and 99.3% (inactive) in the test on SN12C renal; 110% (inactive) and 101% (inactive) with TK-10 renal; 114% (inactive) and 108% (inactive) with ACHN renal; 103% (inactive) and 97.7% (inactive) in the test with CAKI-1 renal; 110% (inactive) and 94.1% (inactive) in the test on A498 renal. For the same compound, the growth in the test with CCRF-CEM leukemia was 107% (inactive) and 99.6% (inactive).

In the case of `c1ccc(CNCCNCc2ccccc2)cc1`, the growth with SK-MEL-2 melanoma was 102% (inactive); with SN12C renal it was 105% (inactive); in the test with TK-10 renal, 119% (inactive); in the test on ACHN renal, 99.7% (inactive); with CAKI-1 renal, 98.5% (inactive); in the test on A498 renal it was 96.5% (inactive). The growth in the test on CCRF-CEM leukemia was 92.6% (inactive).

With `Cc1ccc(S(=O)(=O)c2ccccc2)cc1`, the growth in the test with SK-MEL-2 melanoma was 38.6% (inactive); with SN12C renal it was 50.4% (inactive); in the test with TK-10 renal, 51.6% (inactive); in the test on ACHN renal, 56% (inactive); in the test on CAKI-1 renal, 25.4% (inactive); in the test on A498 renal, 28% (inactive). In addition, the growth was 11.5% (inactive) with CCRF-CEM leukemia and 32.5% (inactive) in the test on MOLT-4 leukemia.

On to `CC1CCC(C(C)C)C(NNC(N)=O)C1` (stereo not given), for which the growth with SK-MEL-2 melanoma is 107% (inactive); in the test on SN12C renal, 101% (inactive); in the test with TK-10 renal, 105% (inactive); with ACHN renal, 110% (inactive); in the test with CAKI-1 renal, 98.9% (inactive); in the test with A498 renal, 102% (inactive). Besides, the growth is 106% (inactive) in the test on CCRF-CEM leukemia and 113% (inactive) in the test with MOLT-4 leukemia.

For `CC(=O)OCC1OC(OC(C)=O)C(OC(C)=O)C(OC(C)=O)C1OC(C)=O` (stereo not given), the growth in the test with SK-MEL-2 melanoma is 109% (inactive) and 111% (inactive); in the test on SN12C renal, 104% (inactive) and 105% (inactive); in the test on TK-10 renal, 110% (inactive) and 106% (inactive); in the test with ACHN renal, 96.4% (inactive) and 105% (inactive); with CAKI-1 renal, 97.1% (inactive) and 100% (inactive); in the test with A498 renal, 112% (inactive) and 85.9% (inactive). Further, the growth with CCRF-CEM leukemia is 95.2% (inactive) and 110% (inactive); in the test with MOLT-4 leukemia, 98.9% (inactive) and 99.9% (inactive).

Turning to `O=C1NC(N/N=C\C(O)C(O)C(O)CO)=N/C1=C/c1ccc(Cl)cc1` (stereo not given), the growth in the test on TK-10 renal is 54.4% [100 µM] (inactive) and -100% [100 µM] (active) and 89.6% [100 µM] (inactive).

For `COc1cc(C(O)C2C(=O)OCC2C2(c3ccc4c(c3)OCO4)SCCCS2)cc(OC)c1OC` (stereo not given), the growth in the test with SK-MEL-2 melanoma is 95.6% (inactive); in the test on SN12C renal it was 101% (inactive); in the test with TK-10 renal, 98.2% (inactive); in the test with ACHN renal it was 103% (inactive); in the test on CAKI-1 renal, 93.8% (inactive); in the test with A498 renal, 84.4% (inactive). Besides, the growth in the test on CCRF-CEM leukemia is 98.2% (inactive).

Take `Cn1cnc([N+](=O)[O-])c1Sc1ncn[nH]1`: the growth is 101% (inactive) in the test with SN12C renal; 82.9% (inactive) with UO-31 renal; 106% (inactive) in the test on TK-10 renal; 110% (inactive) in the test with ACHN renal; 68.4% (inactive) in the test on CAKI-1 renal; 117% (inactive) with A498 renal. The growth in the test with MOLT-4 leukemia was 121% (inactive).

For the compound `O=C(O)CCCl`, the growth is 123% (inactive) in the test on SK-MEL-2 melanoma; 107% (inactive) in the test with SN12C renal; 107% (inactive) in the test on TK-10 renal; 101% (inactive) in the test on ACHN renal; 102% (inactive) in the test with CAKI-1 renal; 99.1% (inactive) in the test on A498 renal. In the test with CCRF-CEM leukemia, the growth is 93% (inactive).

As for `CCCCOC(=O)/C=C\C(=O)NC(N)=O`, the growth in the test on SK-MEL-2 melanoma is 111% (inactive); with SN12C renal it was 87.2% (inactive); with TK-10 renal, 119% (inactive); with ACHN renal it was 61.3% (inactive); in the test with CAKI-1 renal, -58% (active); in the test on A498 renal, 106% (inactive). In addition, the growth is 75.2% (inactive) in the test with CCRF-CEM leukemia and 65.4% (inactive) in the test on MOLT-4 leukemia.

With `Nc1ncnc2c1ncn2C1OC(COP(=O)(O)O)C(O)C1O` (stereo not given), the growth in the test with SN12C renal was 99.9% (inactive); with TK-10 renal, 122% (inactive); in the test with ACHN renal, 103% (inactive); in the test on CAKI-1 renal it was 106% (inactive); in the test on CCRF-CEM leukemia, 105% (inactive); with MOLT-4 leukemia it was 109% (inactive).

Regarding `N#CC(C#N)N=Nc1ccc(Cl)cc1`, the growth in the test with SK-MEL-2 melanoma is 77.3% (inactive); with SN12C renal it was 33.5% (inactive); in the test on TK-10 renal, 42.9% (inactive); with ACHN renal, 26.9% (inactive); in the test with CAKI-1 renal it was 4.49% (active); in the test with A498 renal, 86% (inactive). The growth in the test with CCRF-CEM leukemia was 28.6% (inactive); with MOLT-4 leukemia, 37.6% (inactive).

For the compound `CC(C)NCC(O)c1ccc(O)c(O)c1` (stereo not given), the growth is 110% (inactive) and 240% (inactive) with SK-MEL-2 melanoma; 76.5% (inactive) and 91.4% (inactive) and 92.8% (inactive) in the test with SN12C renal; 92.5% (inactive) and 87.4% (inactive) in the test on TK-10 renal; 89.6% (inactive) and 104% (inactive) in the test on ACHN renal; 93.6% (inactive) and 83.6% (inactive) in the test with CAKI-1 renal; 95.8% (inactive) and 119% (inactive) and 78.3% (inactive) with A498 renal. Besides, the growth with CCRF-CEM leukemia is 90.8% (inactive) and 100% (inactive) and 103% (inactive); in the test with MOLT-4 leukemia it was 98.5% (inactive) and 95.2% (inactive) and 98.8% (inactive).

With `O=C(CO)C(O)C(O)C(O)C(O)CO` (stereo not given), the growth was 104% (inactive) and 108% (inactive) with SK-MEL-2 melanoma; 99.8% (inactive) and 97.3% (inactive) with SN12C renal; 106% (inactive) and 102% (inactive) in the test on TK-10 renal; 110% (inactive) and 109% (inactive) with ACHN renal; 102% (inactive) and 101% (inactive) in the test on CAKI-1 renal; 97.5% (inactive) and 100% (inactive) with A498 renal. In addition, the growth in the test on CCRF-CEM leukemia is 103% (inactive) and 105% (inactive); with MOLT-4 leukemia, 106% (inactive) and 95.8% (inactive).
